# Screens (PubChem BioAssay)
# 12-hLO inh = inhibitors of human 12-lipoxygenase (ALOX12); P18054; purified 12-hLO, xylenol orange hydroperoxide absorbance; Potency, µM (highest dose often 57.1 µM), without a hit: top-dose activity change, negative = inhibition, actives largely listed as inhibitors; 150,000 compounds, 0.12% hits; also: potency is read from the fitted curve at half-maximal effect; nearly all actives have a fitted effect of over 55% in size
#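 Hydroperoxide formation by human 12-lipoxygenase from 40 uM arachidonic acid was followed colorimetrically via ferric-xylenol orange complex, using the 573/405 nm absorbance ratio. Enzyme concentration was 150 nM, with 30 min reaction at room temperature.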
# ALOX15B inhib = 15-hLO-2 (ALOX15B) enzyme inhibition | purified 15hLO-2, xylenol orange hydroperoxide absorbance | 110,000 compounds, 0.56% hits | Potency, µM (titrated, usually from 57.1 µM), for the others: top-dose activity change, negative = inhibition, usual class: inhibitors | AID 881 | O15296; also: potency is read from the fitted curve at half-maximal effect; nearly all actives have a fitted effect of over 60% in size
# Target sequence (O15296 whole entry, looked up): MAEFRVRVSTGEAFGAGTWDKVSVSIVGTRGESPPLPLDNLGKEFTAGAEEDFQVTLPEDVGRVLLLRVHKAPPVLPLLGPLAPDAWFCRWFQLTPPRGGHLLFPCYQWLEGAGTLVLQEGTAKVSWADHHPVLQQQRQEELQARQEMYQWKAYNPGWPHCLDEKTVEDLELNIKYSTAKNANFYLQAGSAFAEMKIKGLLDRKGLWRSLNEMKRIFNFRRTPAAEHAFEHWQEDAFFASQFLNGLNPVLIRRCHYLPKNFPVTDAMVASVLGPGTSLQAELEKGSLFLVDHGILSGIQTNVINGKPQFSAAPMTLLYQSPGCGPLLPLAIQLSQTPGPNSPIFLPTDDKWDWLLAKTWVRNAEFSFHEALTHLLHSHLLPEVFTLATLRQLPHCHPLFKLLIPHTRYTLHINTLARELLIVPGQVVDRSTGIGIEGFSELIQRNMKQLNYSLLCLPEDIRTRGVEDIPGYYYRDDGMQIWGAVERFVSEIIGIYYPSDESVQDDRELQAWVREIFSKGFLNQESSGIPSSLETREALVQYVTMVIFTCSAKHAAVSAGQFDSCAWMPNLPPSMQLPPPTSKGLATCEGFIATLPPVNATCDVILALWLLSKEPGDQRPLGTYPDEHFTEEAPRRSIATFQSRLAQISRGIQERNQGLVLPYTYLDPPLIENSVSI
#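 Read-out: hydroperoxide product oxidises ferrous iron, measured as xylenol orange complex via the 573-to-405 nm absorbance ratio after 30 min. Reaction: 50 nM enzyme, 15 min compound preincubation, 45 uM arachidonic acid, 90 min RT, Hepes pH 7.5 with Triton X-100.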
# PNC assembly inh = inhibitors of perinucleolar compartment assembly; PC3M PTB-GFP, PNC prevalence imaging, 16 h; active compounds read low; activity change (PNC), negative = inhibition, % at 10 µM; 140,000 compounds, 3.1% hits; AID 2417;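 active = readout at or below -70, meaning at least 70% loss of cells showing the perinucleolar compartment, a nuclear body marking cancer cells; inconclusive = readout between -30 and a set limit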;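 also: plate controls were DMSO wells for no effect and camptothecin positive control wells for full effect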
#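 PC3M cells stably expressing PTB-GFP, 750–1000 cells/well, treated 16 h at 37 °C with compound (23 nl of library stock), in duplicate. After paraformaldehyde fixation and Hoechst stain, imaged at 20x; PNC prevalence scored by image analysis.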
# * hit, by the source's call; ? = inconclusive; . = no result shown; [ ] = dose if it differs, or a comment. Hits are enriched below; roughly 3.2% of the tested compounds scored in any of these assays. Unless noted, calls follow the shape of the dose curve; as a rule, active = well fitted curve in the direction sought with a large enough effect; inconclusive = small, poorly fitted or top-dose-only effect, or another doubt; inactive = no such curve, though single readings can be large; an effect the other way counts as inactive or inconclusive. Unless noted, % is scaled to controls: 0 for no effect and ±100 for the full control effect.
SMILES,12-hLO inh,ALOX15B inhib,PNC assembly inh
COC(=O)c1ccccc1NC(=O)CSc1nccn1C,0%,2%,23
Cn1c(=O)c2c(nc(SCC(=O)NC34CC5CC(CC(C5)C3)C4)n2C)n(C)c1=O,10%,11%,-17
Cn1ccnc1SCC(=O)NC12CC3CC(CC(C3)C1)C2,-1%,5%,-127*
CN(C)c1ccc(NC(=O)CSc2nc3ccccc3c(=O)n2C2CCCCC2)cc1,-10%,8%,-9
COc1cc(C(=O)OCc2cc3ccccc3[nH]c2=O)cc(OC)c1OC,1%,.,-100*
COc1ccc(CNc2ccnc(-c3ccc4c(c3)OCO4)n2)c(OC)c1,.,6%,.
COC(=O)c1c(NC(=O)c2cccnc2)sc(C(=O)N(C)C)c1C,2%,.,-13
N#CC1=C(S)N(c2ccc(F)cc2)C(c2cccs2)NC1=O (stereo unspecified),-7%,0%,23
CCOC(=O)CN1C(=O)S/C(=C/c2ccc(N3CCCCC3)o2)C1=O,-5%,-21%,?
O=C(CCS(=O)(=O)c1cccc2nsnc12)N1CC(=O)N(CCc2ccccc2)C(=O)C1,-1%,1%,?
CNS(=O)(=O)c1cccc(C(=O)Nc2cccc(Cl)c2)c1,-3%,2%,-94*
COC(=O)CCS(=O)(=O)c1cc(Cl)ccc1Cl,-10%,-5%,-138*
CCC(C)(C)NC(=O)C(c1ccc(C)cc1)N(Cc1ccco1)C(=O)CCC(=O)Nc1nccs1 (stereo unspecified),4%,10%,-30
CCN(CC)C(=O)c1cccc2c1C(=O)c1ccccc1-2,2%,.,?
COC(=O)[C@@]1(Cc2ccc(OC)cc2)[C@@H]2C(=CC(=O)[C@H]2CC(=O)C(=O)N(C)C)CN1C(=O)c1ccccc1,-2%,-1%,-10
COCC(=O)N1CCC2(CC1)CCN(c1ccccc1)CC2,0%,-8%,.
Cc1ccc(C)c(NC(=S)NNC(=O)c2csc3c2CCC(C)C3)c1 (stereo unspecified),?,-53%,-113*
Cc1ccc(C)n1-c1sc2c(c1C#N)CCCC2,-23%,.,-100*
O=C(NO)c1ccccc1,-4%,-10%,.
Cc1onc(-c2c(Cl)cccc2Cl)c1C(=O)Nn1cnnc1,3%,-4%,-107*
Cc1cccc(NC(=S)/N=C(\N)Nc2nc(C)c3ccc(C)cc3n2)c1,?,?,8
COc1ccc(CCNC(=O)C(C)Sc2ccc(C)cc2)cc1OC (stereo unspecified),-4%,.,12
c1ccc(NN(Cc2cnccn2)c2ccccc2)cc1,-9%[11.4 µM],-27%[11.4 µM],.
CCCCNC(=O)[C@@H]1Cc2ccccc2N1C(=O)[C@H](N)CC,-1%,-8%,.
CC(=O)N[C@@H](C(=O)O)C(C)(C)SN=O,-4%,-1%,.
SMILES,12-hLO inh,ALOX15B inhib,PNC assembly inh
COc1ccc(Oc2ncc3nc(-c4ccc(OC)cc4)c(=O)n(C)c3n2)cc1,.,0%,.
CN1CC[C@@]2(CCCN(S(=O)(=O)c3ccccc3)C2)C1,-6%,3%,.
O=C(NCC1CCCO1)c1ccc(S(=O)(=O)N2CCC(c3nc4ccc(Cl)cc4[nH]3)CC2)cc1 (stereo unspecified),-1%,.,-100*
O=C1NCCCC1C(=O)Nc1ccccn1 (stereo unspecified),0%,16%,12
CC(=O)c1cccc(NC(=O)NC2CC3CCCC(C2)N3CC(C)C)c1 (stereo unspecified),8%,.,-100*
COC(=O)C(C(=O)Nc1ccccc1C)C1CCCC1 (stereo unspecified),0%,-2%,-83*
Cc1c(NC(=S)NC(=O)c2cc3ccccc3o2)c(=O)n(-c2ccccc2)n1C,-2%,.,25
CCCSC1=N/C(=C\C=C\c2ccco2)C(=O)S1,?,25µM*,14
COc1ccc(-n2c(=O)c(C)nc3cnc(Oc4ccccc4)nc32)cc1,1%,3%,.
CCOc1ccccc1C(=O)N[C@H](C(=O)OCc1cc([N+](=O)[O-])cc2c1OCOC2)C(C)C,1%,.,?
CCOC(=O)c1cccc(NC(=O)CSc2nnc(COc3ccccc3)n2CC)c1,-7%,-10%,-15
CC(=O)Nc1ccc2c(c1)N(C(=O)CN(C)C)c1ccccc1CC2,7%,1%,19
Cc1sc2nc(SCC(=O)N3CCCC3)[nH]c(=O)c2c1C,2%,2%,-80*
Fc1ccc(CNc2nc(-c3ccco3)cc(C(F)(F)F)n2)cc1,-19%,-9%,-29
Cc1ccc(NC(=O)C2C3/C=C\CCCCC32)cc1 (stereo unspecified),-4%,.,-81*
COc1ccc(Nc2nc(C(F)(F)F)nc(C)c2C#N)cc1,2%,.,26
c1ccc(Oc2nc(NC3CCCCC3)c3[nH]cnc3n2)cc1,-2%[0.00818 µM],65%[0.0915 µM],.
CC(=O)OC1CC2C(C)(C)C(=O)C3OC3[C@]2(C)C2CC[C@@]3(C)C(c4ccoc4)OC(=O)C4OC43[C@]12C (stereo partly specified),-2%,-10%,.
COc1cccc(NC(=O)CSc2nc3c(c(-c4ccco4)c2C#N)CCCC3)c1,5%,-19%,30
COc1ccc(C(=O)c2ccc(N(C)C)cc2)c(OC)c1,-8%,-3%,?
CCOc1cc2c(cc1OCC)C(c1ccccc1)N(c1ccccc1)C(=O)C2 (stereo unspecified),0%,.,-93*
COc1ccc(/C=N/NC(=O)Cn2cnc3ccccc3c2=O)cc1,-1%,.,-25
Cc1ccc(CSCC(=O)N2CCOCC2)cc1,9%,2%,-13
O=C(NC(=S)Nc1ccccn1)c1ccc([N+](=O)[O-])cc1,2%,.,-85*
CC(Oc1ccccc1Cl)c1nnc(N)s1 (stereo unspecified),4%,10%,-117*
SMILES,12-hLO inh,ALOX15B inhib,PNC assembly inh
C[C@H]1Cc2c(-c3ccccc3)nc3c(c2CO1)CN(C(=O)c1cccnc1)CC3,2%[11.4 µM],.,.
O=C(c1csc2c1CCCC2)N1CCN(c2ccccc2)CC1,4%,0%,-80*
COc1c(Cl)ccc(Cl)c1C(=O)O,-4%,-1%,.
O=C(O)c1ccccc1Nc1ccccc1,-7%,-21%,.
COCCN(C(=O)Nc1ccccc1)c1ccccc1C,-1%,.,-100*
CNc1nc(-c2ccc(N(C)C)cc2)nc2ccccc12,-9%,36%,.
COc1cc(/C=C/C(=O)c2cccs2)cc(OC)c1OC,-2%,-15%,.
COCC(=O)N1CCCc2ccccc21,-26%,-2%,17
CCOC(=O)c1cc(C(=O)OCC)c(=O)[nH]c1C,-4%,.,16
CN(C)c1ncc2nc(-c3ccccc3)c(=O)n(CCC#N)c2n1,.,2%,.
O=C(COc1ccccc1-c1ccccc1)N/N=C/c1ccc2ccccc2c1,1%,.,-116*
